TNAP pNPP inh: blocks human TNAP p-nitrophenol release; P05186; purified TNAP, pNPP hydrolysis, absorbance 405 nm; inhibition, % at 20 µM; 21,000 tested, under 10 active; AID 615;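 note: 0% = DMSO only wells and 100% = 1 mM levamisole wells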
Target sequence (P05186 whole entry, looked up): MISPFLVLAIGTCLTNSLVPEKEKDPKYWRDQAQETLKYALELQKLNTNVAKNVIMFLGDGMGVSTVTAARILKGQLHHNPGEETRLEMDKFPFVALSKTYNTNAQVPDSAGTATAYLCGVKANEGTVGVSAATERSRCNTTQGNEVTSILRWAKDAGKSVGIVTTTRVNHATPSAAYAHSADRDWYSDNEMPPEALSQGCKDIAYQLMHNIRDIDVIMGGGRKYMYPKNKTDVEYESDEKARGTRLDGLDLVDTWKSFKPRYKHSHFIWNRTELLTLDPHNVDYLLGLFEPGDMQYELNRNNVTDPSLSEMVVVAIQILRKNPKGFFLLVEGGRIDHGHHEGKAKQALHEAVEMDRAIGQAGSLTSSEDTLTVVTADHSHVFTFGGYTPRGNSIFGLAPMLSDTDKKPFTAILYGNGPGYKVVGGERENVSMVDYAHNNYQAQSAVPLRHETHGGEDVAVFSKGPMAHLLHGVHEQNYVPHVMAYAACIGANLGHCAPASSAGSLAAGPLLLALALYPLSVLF
TNAP inh Pi: inhibitors of human tissue-nonspecific alkaline phosphatase | purified TNAP, pNPP, malachite green phosphate absorbance | inhibition, % at 20 µM | 21,000 tested, under 10 active | AID 614
Numbers without * were called inactive. The list is a sample of the results.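 Rule for the calls: active = inhibition above 50% at the 20 µM single-dose screen; inactive = the rest.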

SMILES	TNAP pNPP inh	TNAP inh Pi
COc1cc(-c2nc(-c3ccc(C)nc3OC)no2)cc(OC)c1OC	-5.1	0.7
CC(C)(C)C(=O)Nc1c2c(nc3c1CCC3)CCCC2	-0.1	-2.0
COc1ccccc1CNC(=O)c1c(O)c2cc(OC)c(OC)cc2[nH]c1=O	0.0	0.0
CN(C)c1ccc(-n2cc3c(=O)n(C)c(=O)n(C)c3c2)cc1	-9.4	-0.9
COc1ccc2[nH]cc(C(=O)CN3CCN(C/C=C/c4ccccc4)CC3)c2c1	1.5	-1.3
NC(=O)CSc1nnc(COc2ccccc2)n1CCc1ccccc1	1.1	3.5
CC1CCN(C(=O)Nc2cccc(NC(=O)N3CCC(C)CC3)c2)CC1	0.0	8.2
O=C(c1cccc(S(=O)(=O)N2CCOCC2)c1)N1CCCCCC1	2.3	-25.0
CCOC(=O)C1C(=O)CC(C)(O)C(C(=O)OCC)C1c1cc(Br)ccc1OC (stereo unspecified)	2.6	0.4
Cc1ccccc1-n1nc(C)c2cc(C(=O)N3CCN(S(=O)(=O)c4ccccc4)CC3)sc21	-0.2	5.8
CCOc1ccc2ccccc2c1C(=O)N1CCOCC1	9.6	-4.9
COC(=O)CSc1nc(-c2ccccc2)cc(-c2ccco2)c1C#N	1.7	5.7
CN(C)S(=O)(=O)c1ccc(S(=O)(=O)N(CC(=O)Nc2ccccc2)CC2CCCO2)cc1 (stereo unspecified)	5.4	-14.1
CCc1nc(N)c(C#N)c(-c2ccccc2OC)c1C	3.1	9.3
O=C(NCCCn1ccnc1)Nc1ccc(Cl)c(Cl)c1	10.6	16.5
O=S(=O)(NCc1ccccc1Br)c1cccs1	8.0	10.8
CC1CN(c2cc3nccnc3cc2F)CC(C)O1 (stereo unspecified)	8.2	12.8
Cc1cccc(N2C(=O)CC(N3CCN(Cc4ccc(Cl)cc4)CC3)C2=O)c1 (stereo unspecified)	4.1	5.8
Cc1nc(C)c(C(=O)Nc2ccccc2)s1	7.0	6.9
CC(C)C(C)(C#N)NC(=O)CSc1nc2scc(-c3ccco3)c2c(=O)n1-c1ccccc1 (stereo unspecified)	3.0	12.3
CC1=CC(=C(C#N)c2nc3ccccc3s2)C=C(C)N1Cc1ccco1	2.9	16.0
O=C(O)c1cc(Nc2nc(N3CCOCC3)nc(N3CCOCC3)n2)ccc1Cl	0.3	14.0
C=CCOC(=O)C(C#N)c1nc2ccccc2nc1N1CCC(C(=O)OCC)CC1 (stereo unspecified)	6.3	-4.9
CC1CCCCC1NC(=O)Cn1cnc2ccccc2c1=O (stereo unspecified)	-10.9	-5.8
CCN(CC)S(=O)(=O)c1csc(C(=O)NC2CCCCC2)c1	1.1	17.5
SMILES	TNAP pNPP inh	TNAP inh Pi
CC(=O)Nc1cc2c(cc1C(C)=O)OCCO2	2.5	1.3
O=C(CSc1nnc(CN2CCOCC2)n1-c1ccc(Cl)cc1)Nc1cc(Cl)ccc1O	0.0	0.0
COc1cc(-c2c(C#N)c(N)nc3c2c(C)nn3-c2ccc(C)c(C)c2)cc(OC)c1OC	3.0	9.9
COc1cc(NC(=O)CN2C(=O)c3ccccc3C2=O)c(C(=O)O)cc1OC	-8.5	1.3
COc1ccc(CNC(=O)C2CC(=O)N(c3ccc(OCC(=O)N4CCCCC4)cc3)C2)cc1 (stereo unspecified)	-1.3	6.8
COc1ccc2c(=O)c3c(=O)n(Cc4ccco4)c(C4CCCCC4)nc3oc2c1	3.7	-17.5
O=C(Nc1ccc(N2CCOCC2)cc1N1CCOCC1)c1ccco1	1.6	12.0
Cc1ccc(-c2nnn(CCC(=O)N3CCCCC3C)n2)cc1 (stereo unspecified)	1.3	8.3
CCc1nc(N2CCC(C)CC2)c2oc3ccccc3c2n1	0.4	2.4
O=C(COC(=O)c1ccco1)NCC1CCCO1 (stereo unspecified)	5.5	-1.5
Cc1nn(C(=O)N2CCCCC2)c(C)c1CN1C(=O)c2ccccc2C1=O	0.5	5.3
CC(=O)NC(=O)NC1OC(=O)C(Cl)=C1Cl (stereo unspecified)	3.0	9.0
Cc1cc(C)n2nc(SCC(=O)N(C(C)C)C(C)C)nc2n1	6.1	13.8
CC(C)OCCCN1C(=O)c2[nH]nc(-c3ccccc3O)c2C1c1cccc(Cl)c1 (stereo unspecified)	0.0	4.2
O=C(Cc1cc(=O)oc2cc(O)ccc12)NCC1CCC(C(=O)O)CC1 (stereo unspecified)	1.9	9.2
CCC1(C)Cc2c(sc3c2c(=O)n(C)c2nnc(SCc4ccc5c(c4)OCO5)n32)CO1 (stereo unspecified)	-0.1	-20.3
O=C(CN1C(=O)CSC1=O)NCc1ccccc1	3.8	-13.7
Cc1csc(NC(=O)CSc2nc3sc(C)c(C)c3c(=O)[nH]2)n1	0.3	7.8
O=C(CN1C2=NCCN2c2ccccc21)c1ccco1	3.7	7.1
CSCCc1nc(SCC(=O)Nc2nnc(C)s2)[nH]c1C	6.4	10.5
COc1ccc(NC(=O)C2CC2)cc1-n1cnnn1	-4.0	2.5
COC(=O)c1c(NC(=O)CSc2nnnn2-c2ccc3c(c2)OCO3)sc(C)c1C	3.7	8.9
Fc1ccccc1-c1nc(N2CCCCC2)c2ccccc2n1	4.2	8.6
CCOC(=O)c1c(C)oc2ccc(OCC(=O)C(C)(C)C)cc12	2.6	11.5
Cn1c(OCc2cccnc2)nc2c1c(=O)n(Cc1ccc(Br)cc1)c(=O)n2C	2.1	8.2
SMILES	TNAP pNPP inh	TNAP inh Pi
CN(C(=O)CSc1nc2ccccc2n1CCc1ccccc1)C1CCS(=O)(=O)C1 (stereo unspecified)	4.1	9.4
C=CCn1c(SCC(=O)Nc2ccc(N(C)C)cc2)nnc1-c1cccc(C)c1	-2.0	4.8
CCCNC(=O)c1nc2ncc(Br)cn2n1	6.0	7.5
Cc1noc(C)c1CN1C(=O)NC(Cc2ccccc2)(Cc2ccccc2)C1=O	1.4	15.2
COC(=O)CNC(=O)c1ccc(=O)oc1	3.6	-2.3
Cc1cc(=O)[nH]c(SC/C=C/c2ccccc2)n1	3.2	9.3
CCN(CC)C(=O)C(C)OC(=O)COc1ccc(Cl)cc1C (stereo unspecified)	4.3	8.3
Cc1cc(C)n(-c2nc3c(c(=O)[nH]c(=O)n3C)n2CC(O)COc2ccccc2)n1 (stereo unspecified)	0.2	5.0
O=C(c1cccnc1)N1CCN(CCCc2ccccc2)CC1	6.1	-4.8
CCn1c(SCC(=O)NC2CCCCC2C)nnc1-c1ccc(OC)cc1 (stereo unspecified)	1.1	9.4
COc1cccc(CN(Cc2cccnc2)S(=O)(=O)c2ccc(-n3cnnn3)c(C)c2)c1OC	1.6	11.2
Cc1ccc(N2CCN(CC(O)COC3CCCCC3)CC2)cc1 (stereo unspecified)	9.0	12.5
CCOc1ccc2[nH]c(=O)c(CN(Cc3ccc(C)cc3)C(=O)N3CCCC3)cc2c1	6.6	14.8
CCn1c(N2CCN(CC(=O)c3c[nH]c4ccccc34)CC2)nc2c1c(=O)[nH]c(=O)n2C	6.0	2.5
Nn1c(SCC(=O)Nc2ccc3c(c2)OCCO3)nnc1C(F)(F)F	0.0	0.0
CCOc1c(C#N)c(C#N)c2nc(C)cc(C)n12	2.6	-12.0
